# Key:
# Assay in all cases: DAPPL (digital affinity profiling via proximity ligation, sequencing); 10 mM Tris-HCl pH 7.5, 50 mM NaCl, 1 mM DTT, 4% glycerol, room temperature, 30 min; GST-TFs on glutathione beads, 16-mer random dsDNA library, 0.1% formaldehyde crosslink after washing; high values mean tight binding
# Conditions in all cases: protein: recombinant; tags: N-terminal GST; dsDNA, one strand shown
# FLI1 = molecular target: T1, FLI1 (Homo sapiens, UniProt Q01543 1-452)
# T1 sequence: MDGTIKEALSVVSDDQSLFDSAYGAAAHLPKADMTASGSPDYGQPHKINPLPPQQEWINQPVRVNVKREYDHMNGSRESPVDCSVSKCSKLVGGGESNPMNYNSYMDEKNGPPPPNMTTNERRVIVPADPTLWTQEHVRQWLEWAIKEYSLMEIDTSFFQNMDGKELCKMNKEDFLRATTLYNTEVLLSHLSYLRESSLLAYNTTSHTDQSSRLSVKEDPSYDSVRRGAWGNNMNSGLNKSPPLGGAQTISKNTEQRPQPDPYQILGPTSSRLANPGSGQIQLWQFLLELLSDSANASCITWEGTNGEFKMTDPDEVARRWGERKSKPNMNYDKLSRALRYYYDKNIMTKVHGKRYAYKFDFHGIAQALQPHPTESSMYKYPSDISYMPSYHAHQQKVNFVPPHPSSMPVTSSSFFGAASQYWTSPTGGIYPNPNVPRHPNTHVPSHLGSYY
# Procedure, shortened: (§1)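 Binding signal is given per hexamer as its read frequency for a factor divided by its frequency in the tag-only sample. GST-fused human transcription factors were expressed in yeast, captured on glutathione beads, barcoded with DNA and pooled with that sample, then incubated with 200 nmole of a 16-mer random double-stranded DNA library in Tris/NaCl/DTT/glycerol buffer for 30 min at room temperature. The pools were then washed, crosslinked, proximity-ligated, amplified by PCR and sequenced on an Illumina NextSeq500.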
# ELK1 = molecular target: T2, ELK1 (Homo sapiens, UniProt P19419 1-428)
# T2 sequence: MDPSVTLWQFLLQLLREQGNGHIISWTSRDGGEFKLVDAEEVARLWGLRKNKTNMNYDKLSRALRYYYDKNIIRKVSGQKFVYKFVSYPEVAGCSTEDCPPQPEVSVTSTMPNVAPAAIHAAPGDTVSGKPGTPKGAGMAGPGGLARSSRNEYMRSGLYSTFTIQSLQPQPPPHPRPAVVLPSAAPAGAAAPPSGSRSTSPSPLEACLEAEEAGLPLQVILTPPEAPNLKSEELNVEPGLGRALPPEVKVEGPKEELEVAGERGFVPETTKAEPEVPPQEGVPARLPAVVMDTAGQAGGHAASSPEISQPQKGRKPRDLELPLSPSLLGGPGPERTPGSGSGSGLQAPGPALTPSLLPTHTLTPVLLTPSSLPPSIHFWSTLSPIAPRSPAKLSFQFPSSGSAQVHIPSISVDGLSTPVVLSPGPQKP
# Procedure, shortened: as §1
# GABPA = molecular target: T3, GABPA (Homo sapiens, UniProt Q06546 1-454)
# T3 sequence: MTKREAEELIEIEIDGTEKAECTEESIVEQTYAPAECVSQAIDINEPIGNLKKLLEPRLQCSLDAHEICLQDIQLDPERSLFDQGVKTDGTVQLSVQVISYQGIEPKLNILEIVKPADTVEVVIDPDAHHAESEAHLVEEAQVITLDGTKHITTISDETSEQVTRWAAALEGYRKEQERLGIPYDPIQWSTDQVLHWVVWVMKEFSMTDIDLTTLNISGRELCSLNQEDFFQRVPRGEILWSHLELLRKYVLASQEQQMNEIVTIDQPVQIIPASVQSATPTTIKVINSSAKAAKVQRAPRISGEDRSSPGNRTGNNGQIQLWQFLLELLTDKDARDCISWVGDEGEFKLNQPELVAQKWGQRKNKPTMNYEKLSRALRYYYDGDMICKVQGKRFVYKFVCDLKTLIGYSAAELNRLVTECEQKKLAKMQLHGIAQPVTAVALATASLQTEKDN
# Procedure, shortened: as §1
# ERG = molecular target: T4, ERG (Homo sapiens, UniProt P11308 1-479)
# T4 sequence: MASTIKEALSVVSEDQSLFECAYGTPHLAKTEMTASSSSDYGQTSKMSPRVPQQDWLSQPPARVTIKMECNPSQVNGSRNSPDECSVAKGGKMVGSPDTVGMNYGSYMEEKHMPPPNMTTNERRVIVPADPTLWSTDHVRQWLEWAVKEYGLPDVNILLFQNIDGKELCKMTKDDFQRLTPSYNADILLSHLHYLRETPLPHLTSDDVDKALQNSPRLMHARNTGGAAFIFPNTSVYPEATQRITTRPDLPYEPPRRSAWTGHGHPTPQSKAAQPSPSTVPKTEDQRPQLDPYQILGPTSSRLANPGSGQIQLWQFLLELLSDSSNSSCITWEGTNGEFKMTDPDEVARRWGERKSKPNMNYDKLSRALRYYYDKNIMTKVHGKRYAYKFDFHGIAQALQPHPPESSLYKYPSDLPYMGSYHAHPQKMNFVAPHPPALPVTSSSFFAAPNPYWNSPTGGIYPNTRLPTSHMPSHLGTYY
# Procedure, shortened: as §1
# ELF1 = ELF1 (Homo sapiens, UniProt P32519 1-619)
# Sequence of ELF1 (P32519 whole entry): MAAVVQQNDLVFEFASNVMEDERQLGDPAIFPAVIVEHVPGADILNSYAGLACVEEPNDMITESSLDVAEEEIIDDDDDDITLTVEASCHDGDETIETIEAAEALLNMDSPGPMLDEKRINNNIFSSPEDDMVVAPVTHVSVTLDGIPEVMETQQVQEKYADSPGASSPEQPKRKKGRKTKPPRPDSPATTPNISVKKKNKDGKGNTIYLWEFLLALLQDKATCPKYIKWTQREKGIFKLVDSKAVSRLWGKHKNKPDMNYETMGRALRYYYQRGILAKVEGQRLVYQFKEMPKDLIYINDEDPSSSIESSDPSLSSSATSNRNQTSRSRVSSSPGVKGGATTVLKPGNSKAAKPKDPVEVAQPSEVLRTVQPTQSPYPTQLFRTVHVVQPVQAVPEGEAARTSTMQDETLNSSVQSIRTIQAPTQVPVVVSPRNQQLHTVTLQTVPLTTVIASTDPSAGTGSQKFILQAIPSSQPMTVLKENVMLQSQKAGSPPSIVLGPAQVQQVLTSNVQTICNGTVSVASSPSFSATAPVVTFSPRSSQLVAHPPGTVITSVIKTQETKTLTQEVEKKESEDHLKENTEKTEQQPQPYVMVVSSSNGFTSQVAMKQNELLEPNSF
# Procedure, shortened: as §1
# EHF = molecular target: T5, EHF (Homo sapiens, UniProt Q9NZC4 1-300)
# T5 sequence: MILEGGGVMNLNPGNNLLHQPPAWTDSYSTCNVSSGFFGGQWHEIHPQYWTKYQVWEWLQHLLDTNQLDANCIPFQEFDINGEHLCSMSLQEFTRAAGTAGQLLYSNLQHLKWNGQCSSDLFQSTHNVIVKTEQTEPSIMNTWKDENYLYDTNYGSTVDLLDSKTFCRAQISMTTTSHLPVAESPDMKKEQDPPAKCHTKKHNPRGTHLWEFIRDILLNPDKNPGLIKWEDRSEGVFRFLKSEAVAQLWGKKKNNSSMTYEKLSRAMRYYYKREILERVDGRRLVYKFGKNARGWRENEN
# Procedure, shortened: as §1
# SPI1 = SPI1 (Homo sapiens, UniProt P17947 1-270)
# Procedure, shortened: as §1
# SPIB = SPIB (Homo sapiens, UniProt Q01892 1-262)
# Sequence of SPIB (Q01892 whole entry): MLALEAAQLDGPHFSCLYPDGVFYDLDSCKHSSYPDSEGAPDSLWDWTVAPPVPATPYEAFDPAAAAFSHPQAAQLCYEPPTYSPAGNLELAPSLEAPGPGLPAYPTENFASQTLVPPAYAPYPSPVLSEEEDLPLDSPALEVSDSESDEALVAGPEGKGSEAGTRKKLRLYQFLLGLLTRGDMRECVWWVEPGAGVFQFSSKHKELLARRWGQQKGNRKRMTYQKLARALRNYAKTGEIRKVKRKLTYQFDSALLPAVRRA
# Procedure, shortened: as §1
# ELK3 = molecular target: T6, ELK3 (Homo sapiens, UniProt P41970 1-407)
# T6 sequence: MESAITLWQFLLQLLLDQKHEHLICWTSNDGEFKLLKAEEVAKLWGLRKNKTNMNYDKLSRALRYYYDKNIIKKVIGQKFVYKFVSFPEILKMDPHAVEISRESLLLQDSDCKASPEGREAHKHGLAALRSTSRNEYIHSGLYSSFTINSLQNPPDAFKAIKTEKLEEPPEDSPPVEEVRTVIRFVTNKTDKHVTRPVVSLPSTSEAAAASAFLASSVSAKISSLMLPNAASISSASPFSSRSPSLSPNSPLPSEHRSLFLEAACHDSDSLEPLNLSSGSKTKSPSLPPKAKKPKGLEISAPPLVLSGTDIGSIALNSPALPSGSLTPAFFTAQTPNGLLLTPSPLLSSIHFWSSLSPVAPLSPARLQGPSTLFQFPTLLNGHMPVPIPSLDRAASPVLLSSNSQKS
# Procedure, shortened: as §1
# FEV = molecular target: T7, FEV (Homo sapiens, UniProt Q99581 1-238)
# T7 sequence: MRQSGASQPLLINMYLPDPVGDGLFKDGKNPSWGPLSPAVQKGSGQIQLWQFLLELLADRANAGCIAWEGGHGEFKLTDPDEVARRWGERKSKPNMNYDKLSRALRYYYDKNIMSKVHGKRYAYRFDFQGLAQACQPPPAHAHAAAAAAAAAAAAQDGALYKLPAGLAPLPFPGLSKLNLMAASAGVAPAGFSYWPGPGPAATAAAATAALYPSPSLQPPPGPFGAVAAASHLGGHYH
# Procedure, shortened: as §1
# ETV5 = ETV5 (Homo sapiens, UniProt P41161 1-510)
# Sequence of ETV5 (P41161 whole entry): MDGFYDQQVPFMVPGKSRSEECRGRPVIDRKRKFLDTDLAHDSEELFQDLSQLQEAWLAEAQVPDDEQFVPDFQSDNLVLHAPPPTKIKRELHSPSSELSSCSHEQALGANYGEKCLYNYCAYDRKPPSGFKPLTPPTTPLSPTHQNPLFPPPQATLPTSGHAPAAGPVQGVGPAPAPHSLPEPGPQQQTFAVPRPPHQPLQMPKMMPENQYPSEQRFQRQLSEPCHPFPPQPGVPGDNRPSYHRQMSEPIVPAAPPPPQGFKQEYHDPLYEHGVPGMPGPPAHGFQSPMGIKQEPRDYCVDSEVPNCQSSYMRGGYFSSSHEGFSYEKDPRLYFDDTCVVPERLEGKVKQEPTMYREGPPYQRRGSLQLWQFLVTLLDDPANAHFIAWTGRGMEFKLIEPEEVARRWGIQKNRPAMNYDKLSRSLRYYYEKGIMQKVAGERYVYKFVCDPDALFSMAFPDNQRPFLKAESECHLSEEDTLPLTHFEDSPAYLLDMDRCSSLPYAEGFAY
# Procedure, shortened: as §1
# SPIC = molecular target: T8, SPIC (Homo sapiens, UniProt Q8N5J4 1-248)
# T8 sequence: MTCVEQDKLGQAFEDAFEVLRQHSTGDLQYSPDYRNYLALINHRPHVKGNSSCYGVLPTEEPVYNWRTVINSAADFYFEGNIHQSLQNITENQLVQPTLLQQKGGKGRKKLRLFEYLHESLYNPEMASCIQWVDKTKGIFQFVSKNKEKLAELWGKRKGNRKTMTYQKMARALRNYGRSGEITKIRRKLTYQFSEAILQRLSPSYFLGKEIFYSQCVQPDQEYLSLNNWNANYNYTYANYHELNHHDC
# Procedure, shortened: as §1
# ELF4 = ELF4 (Homo sapiens, UniProt Q99607 1-663)
# Sequence of ELF4 (Q99607 whole entry): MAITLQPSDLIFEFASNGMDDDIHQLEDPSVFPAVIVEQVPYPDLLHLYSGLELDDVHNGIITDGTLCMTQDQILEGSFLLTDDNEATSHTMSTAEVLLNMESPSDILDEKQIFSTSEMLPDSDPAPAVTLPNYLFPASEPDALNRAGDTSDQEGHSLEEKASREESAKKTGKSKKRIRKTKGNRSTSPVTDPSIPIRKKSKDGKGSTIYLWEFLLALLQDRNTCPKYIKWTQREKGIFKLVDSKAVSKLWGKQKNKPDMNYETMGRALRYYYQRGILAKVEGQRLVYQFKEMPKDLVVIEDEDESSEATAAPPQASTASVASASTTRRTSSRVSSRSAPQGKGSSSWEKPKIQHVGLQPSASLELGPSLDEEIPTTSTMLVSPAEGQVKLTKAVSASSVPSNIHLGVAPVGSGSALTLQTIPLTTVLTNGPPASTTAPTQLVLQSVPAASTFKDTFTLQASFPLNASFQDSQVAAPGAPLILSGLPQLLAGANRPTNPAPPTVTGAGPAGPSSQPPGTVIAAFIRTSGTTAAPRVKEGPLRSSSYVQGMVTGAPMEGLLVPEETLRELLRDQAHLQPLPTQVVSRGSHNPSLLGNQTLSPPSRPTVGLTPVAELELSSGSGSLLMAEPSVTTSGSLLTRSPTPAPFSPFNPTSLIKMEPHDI
# Procedure, shortened: as §1
# ELK4 = molecular target: T9, ELK4 (Homo sapiens, UniProt P28324-2 1-405)
# T9 sequence: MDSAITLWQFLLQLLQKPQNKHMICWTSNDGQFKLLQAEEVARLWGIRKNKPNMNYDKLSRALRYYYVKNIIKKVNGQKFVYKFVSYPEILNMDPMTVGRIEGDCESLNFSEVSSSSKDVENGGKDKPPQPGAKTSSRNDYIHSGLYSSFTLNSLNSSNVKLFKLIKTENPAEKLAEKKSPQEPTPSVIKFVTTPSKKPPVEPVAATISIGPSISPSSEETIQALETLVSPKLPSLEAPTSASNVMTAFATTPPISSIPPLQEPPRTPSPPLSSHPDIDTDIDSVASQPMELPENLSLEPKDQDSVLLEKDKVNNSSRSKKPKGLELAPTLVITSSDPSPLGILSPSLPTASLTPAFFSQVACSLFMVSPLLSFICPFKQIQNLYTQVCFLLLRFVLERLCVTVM
# Procedure, shortened: as §1
# ETV2 = molecular target: T10, ETV2 (Homo sapiens, UniProt O00321 1-342)
# T10 sequence: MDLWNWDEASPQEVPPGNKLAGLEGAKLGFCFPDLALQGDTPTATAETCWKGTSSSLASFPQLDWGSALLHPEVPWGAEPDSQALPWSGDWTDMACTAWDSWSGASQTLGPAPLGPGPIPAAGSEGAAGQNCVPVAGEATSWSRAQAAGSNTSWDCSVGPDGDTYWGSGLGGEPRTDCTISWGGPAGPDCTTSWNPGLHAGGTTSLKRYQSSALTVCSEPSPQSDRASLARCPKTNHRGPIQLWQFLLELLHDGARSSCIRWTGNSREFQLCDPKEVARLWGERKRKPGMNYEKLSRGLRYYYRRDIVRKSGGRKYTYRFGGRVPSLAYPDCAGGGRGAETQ
# Procedure, shortened: as §1
# ELF3 = molecular target: T11, ELF3 (Homo sapiens, UniProt P78545 1-371)
# T11 sequence: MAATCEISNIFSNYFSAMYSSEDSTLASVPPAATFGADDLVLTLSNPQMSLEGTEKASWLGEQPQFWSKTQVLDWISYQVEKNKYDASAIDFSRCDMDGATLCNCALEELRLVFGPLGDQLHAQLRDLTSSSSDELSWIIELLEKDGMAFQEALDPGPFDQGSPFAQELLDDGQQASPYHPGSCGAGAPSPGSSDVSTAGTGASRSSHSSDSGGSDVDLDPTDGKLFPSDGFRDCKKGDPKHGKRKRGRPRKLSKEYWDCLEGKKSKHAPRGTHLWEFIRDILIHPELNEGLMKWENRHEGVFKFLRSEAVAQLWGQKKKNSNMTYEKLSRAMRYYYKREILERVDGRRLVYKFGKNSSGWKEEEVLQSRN
# Procedure, shortened: as §1
# ETV1 = ETV1 (Homo sapiens, UniProt P50549 1-477)
# Sequence of ETV1 (P50549 whole entry): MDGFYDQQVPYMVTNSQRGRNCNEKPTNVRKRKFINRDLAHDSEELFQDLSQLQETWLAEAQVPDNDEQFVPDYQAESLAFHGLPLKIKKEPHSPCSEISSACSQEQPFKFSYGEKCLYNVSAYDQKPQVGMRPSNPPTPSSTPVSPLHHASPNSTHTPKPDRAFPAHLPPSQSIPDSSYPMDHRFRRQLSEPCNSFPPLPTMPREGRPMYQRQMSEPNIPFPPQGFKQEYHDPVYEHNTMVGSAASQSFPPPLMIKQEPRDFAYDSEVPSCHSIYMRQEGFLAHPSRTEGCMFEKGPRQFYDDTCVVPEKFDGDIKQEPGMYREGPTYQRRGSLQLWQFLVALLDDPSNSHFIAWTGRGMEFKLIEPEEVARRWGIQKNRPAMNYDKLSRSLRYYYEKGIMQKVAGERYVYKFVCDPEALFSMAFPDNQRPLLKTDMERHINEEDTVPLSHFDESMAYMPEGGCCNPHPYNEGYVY
# Procedure, shortened: as §1
sequence,measurement,setting,value
ACACAC,binding signal,FLI1,"1.24 fold enrichment (6-mer frequency, TF over GST control)"
same,binding signal,ELK1,"1.13 fold enrichment (6-mer frequency, TF over GST control)"
same,binding signal,GABPA,"1.21 fold enrichment (6-mer frequency, TF over GST control)"
same,binding signal,ERG,"1.22 fold enrichment (6-mer frequency, TF over GST control)"
same,binding signal,ELF1,"1.19 fold enrichment (6-mer frequency, TF over GST control)"
same,binding signal,EHF,"1.23 fold enrichment (6-mer frequency, TF over GST control)"
same,binding signal,SPI1,"1.14 fold enrichment (6-mer frequency, TF over GST control)"
same,binding signal,SPIB,"1.19 fold enrichment (6-mer frequency, TF over GST control)"
same,binding signal,ELK3,"1.12 fold enrichment (6-mer frequency, TF over GST control)"
same,binding signal,FEV,"1.18 fold enrichment (6-mer frequency, TF over GST control)"
same,binding signal,ETV5,"1.15 fold enrichment (6-mer frequency, TF over GST control)"
same,binding signal,SPIC,"1.23 fold enrichment (6-mer frequency, TF over GST control)"
same,binding signal,ELF4,"1.21 fold enrichment (6-mer frequency, TF over GST control)"
same,binding signal,ELK4,"1.21 fold enrichment (6-mer frequency, TF over GST control)"
same,binding signal,ETV2,"1.33 fold enrichment (6-mer frequency, TF over GST control)"
same,binding signal,ELF3,"1.23 fold enrichment (6-mer frequency, TF over GST control)"
same,binding signal,ETV1,"1.17 fold enrichment (6-mer frequency, TF over GST control)"
